Screening results (PubChem BioAssay)
Gal4-VP16 FLuc = inhibits Gal4-VP16 luciferase reporter, ROR gamma counter-screen; AID 2546; 310,000 tested, 3.5% active; Potency, µM (top dose mostly 53.6 µM), for inactives: at the highest dose activity, negative = inhibition, actives largely listed as inhibitors; Drosophila S2 Gal4-VP16 UAS-luciferase, luminescence, 20 h;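 further: Gal4-VP16 expression switched on by copper sulfate through the metallothionein promoter; potency means the concentration at half of the fitted maximal effect; nearly all actives have a fitted effect of over 50% in size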
B2AR arrestin = agonists driving beta-arrestin recruitment to human beta2-adrenergic receptor; P07550; Potency, µM (highest dose often 46.1 µM), without a hit: at the highest dose activation, most hits filed as activators; beta-arrestin recruitment to beta2AR, cell-based reporter; 330,000 tested, 0.02% active;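 further: potency means the concentration at half of the fitted maximal effect; 0% = DMSO controls and full agonism = EC100 isoproterenol or metaproterenol; nearly all actives have a fitted effect of over 65% in size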
TSHR antag = blocks TSH signaling through the human TSH receptor. P16473. activity change, negative = inhibition, % at 11.5 µM. AID 504810. TSHR-expressing cells, TSH-stimulated cAMP HTRF, 2 h; active compounds read low. 330,000 tested, 0.2% active;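 active means activity change below a set negative limit, meaning inhibition stronger than a set level, cut at about -70% in these data; inconclusive means activity change between two set negative limits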
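Cell-based HTRF cAMP assay; TSHR cells + compound, TSH EC80 (4nM final), 2 h, 37 deg C. Lysis with anti-cAMP cryptate and cAMP-d2, 30 min RT, read 665/620 nm.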
ELG1 DNA repair = blocks ELG1-dependent DNA repair in HEK293T cells | HEK293T ELG1-luciferase reporter, luminescence, 16 h; DNA damage induced by 5-fluorouridine | Potency, µM (series often up to 46.1 µM), for the others: at the top dose activity change, negative = inhibition, usual class: inhibitors | 330,000 tested, 2.3% active | AID 504467; further: potency means the concentration at half of the fitted maximal effect; nearly all actives have a fitted effect of over 55% in size
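DMSO vehicle served as the neutral condition. Each well held 2,000 cells given 5-fluorouridine plus compound; after 16 hr at 37 °C/5% CO2, ONE-Glo was added and luciferase measured 30 min later.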
RORg inh = inhibitors of mouse ROR gamma transcriptional activity; Drosophila S2 Gal4-RORgamma UAS-luciferase reporter, 20 h; Potency, µM (top dose mostly 53.6 µM), inactives show at the top dose activity change, negative = inhibition, hits mostly inhibitors; 310,000 tested, 5.4% active; further: potency means the concentration at half of the fitted maximal effect; nearly all actives have a fitted effect of over 60% in size
Target sequence (P51450 whole entry, looked up, the tested form may be a part): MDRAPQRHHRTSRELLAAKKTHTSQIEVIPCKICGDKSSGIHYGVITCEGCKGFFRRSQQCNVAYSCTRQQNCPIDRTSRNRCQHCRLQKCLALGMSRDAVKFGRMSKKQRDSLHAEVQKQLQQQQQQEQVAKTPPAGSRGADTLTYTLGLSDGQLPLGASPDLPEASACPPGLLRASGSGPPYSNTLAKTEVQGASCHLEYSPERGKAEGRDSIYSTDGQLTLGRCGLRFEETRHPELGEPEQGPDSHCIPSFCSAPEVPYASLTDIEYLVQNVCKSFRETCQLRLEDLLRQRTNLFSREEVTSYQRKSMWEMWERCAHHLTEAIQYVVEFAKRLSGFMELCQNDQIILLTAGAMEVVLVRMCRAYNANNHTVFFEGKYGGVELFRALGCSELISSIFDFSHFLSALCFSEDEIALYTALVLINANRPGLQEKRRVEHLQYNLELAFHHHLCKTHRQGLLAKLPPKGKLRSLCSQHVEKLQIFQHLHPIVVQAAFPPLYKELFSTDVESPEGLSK
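In this cell-based reporter format, copper sulfate (700 uM final) drives Gal4–ROR gamma fusion expression from a metallothionein promoter in Drosophila Schneider cells; compounds preincubated 1 hr, reporter read after 20 hr at ambient temperature.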
Active calls of the source: *; ? = inconclusive; . = no result shown; [ ] = remark or other dose. Compounds with a hit are over-represented: about 7.5% of the library has one in this group of screens. Unless noted, the call rests on the fitted dose curve; in most records, active means well fitted curve in the direction sought with a large enough effect; inconclusive means small, poorly fitted or top-dose-only effect, or another doubt; inactive means no such curve, though single readings can be large; an effect the other way counts as inactive or inconclusive. Unless noted, on the % scale 0 is the no-effect control and ±100 the full control effect.

SMILES	Gal4-VP16 FLuc	B2AR arrestin	TSHR antag	ELG1 DNA repair	RORg inh
COc1cc(/C=C/C(=O)N2CCCN(C(=O)/C=C/c3cc(OC)c(OC)c(OC)c3)CC2)cc(OC)c1OC	25%	3%	-1	16%	-7%
S=C(NCc1cccc(Cl)c1)NC1CCCCC1	14µM*	0%	-9	-13%	2.8µM*
O=c1c2cc(N3CCOCC3)ccc2[nH]c(=S)n1CCCN1CCCCCC1	7%	0%	-6	?	-25%
O=C(Nc1ccccc1Oc1ccccc1)C1=COCCO1	.	0%	-5	28%	.
CC(=O)N1CCC2(CC1)CCN(c1ccccn1)CC2	28%	.	.	.	8%
Cc1ccc(C)c(NNC(N)=S)c1	18µM*	0%	13	10%	?
Cc1ccc(OCc2cc(C(=O)N3CCN(c4ccccc4)CC3)no2)cc1C	11%	-1%	0	?	1%
S=C(NCc1ccccn1)Nc1ccccc1Cl	?	0%	4	?	10µM*
Oc1ccc(C(=S)N2CCCCCC2)cc1	6%	1%	-4	4%	8%
CCCCCn1c(=S)[nH]c2cc(C(=O)N3CCCC3)ccc2c1=O	14%	0%	0	?	3.2µM*
O=C(O)c1ccc2c(c1)C(=O)N([C@H](Cc1ccc(F)cc1)C(=O)O)C2=O	-7%	-1%	11	.	0%
COc1ncc2nc(-c3cccs3)c(=O)n(C)c2n1	4%	.	.	.	-31%
CCN(Cc1ccccc1)C(=S)NC(=O)c1ccccc1Br	1.1µM*	0%	-5	-28%	0.79µM*
COc1ccccc1NC(=S)NC(=O)c1ccc(-c2ccc(Cl)cc2)o1	?	-1%	-14	15%	1.8µM*
COc1ccc(CCNc2ncnc3sc(C)cc23)cc1OC	0.4µM*	-1%	?	?	?
COc1ccc2c(c1)sc1nc(-c3ccccc3)cn12	2µM*	0%	0	?	1.6µM*
Cc1occc1C(=O)N1N=C(C2CC2)CC1(O)C(F)(F)F (centres undefined)	?	0%	-9	-2%	7.9µM*
O=[N+]([O-])c1cnc2ccccc2c1	-10%	0%	2	-11%	23%
CCc1ccc(NC(=O)CSc2nc3n[nH]c(C)c3c(=N)n2-c2cccc(OC)c2)cc1	3%	0%	-12	10µM*	-2%
Cc1nn(Cc2ccc(Cl)cc2)c(C)c1NC(=O)C(c1ccccc1)c1ccccc1	-1%	0%	-11	?	11µM*
COc1ccccc1N/C=C(\C#N)c1nc2ccccc2[nH]1	-14%	-1%	-11	?	?
CCOC(=O)C1=C(C)N(C)C(=O)NC1c1cccc2ccccc12 (centres undefined)	-7%	-1%	9	0%	29%
CN(c1cccc(NC(=O)CN(c2cccc(Cl)c2)S(=O)(=O)c2ccccc2)c1)S(C)(=O)=O	-3%	3%	5	26µM*	?
O=[N+]([O-])c1ccccc1/C=C/C=N/n1c(-c2ccccc2F)n[nH]c1=S	-3%	0%	-3	0%	14µM*
O=C(CCSc1nnc(-c2ccccc2)o1)N1CCOCC1	-26%	-1%	3	?	-19%
SMILES	Gal4-VP16 FLuc	B2AR arrestin	TSHR antag	ELG1 DNA repair	RORg inh
CCOC(=O)COC(=O)c1ccc(O)cc1	14%	0%	0	5%	34%
COCC(C)n1c(C)cc(C(=O)COc2ccc(N(C)S(=O)(=O)c3ccc(NC(C)=O)cc3)cc2)c1C (centres undefined)	.	-1%	-6	4.1µM*	.
O=S(=O)(NCc1ccccn1)c1ccccn1	-1%	-1%	1	14%	11µM*
CC1=C(C(=O)OCc2ccccc2)C(/C=C/c2ccccc2)NC(=S)N1 (centres undefined)	5.6µM*	5%	156	?	?
CCCn1c(-c2ccc(F)cc2)nc2c(NCCCN(C)C)nc(C)nc21	5%	.	.	.	-35%
Brc1ccc(-c2nnc(-c3cccc(Br)c3)o2)cc1	-21%	-1%	-50	11%	22%
Cc1c(-c2cccc(Cl)c2)nc2ccccc2c1C(=O)OC/C(O)=C(\C#N)c1nc2ccccc2[nH]1	3%	0%	11	?	-29%
Cc1ccc2nc(SCC(=O)NC(=O)NCc3ccco3)[nH]c2c1	18µM*	0%	14	-19%	21%
CN(/N=C/c1ccc(O)cc1O)c1ncc(C(F)(F)F)cc1Cl	-11%	0%	14	-1%	7.9µM*
COc1ccc(C(=O)Nc2ccccc2N2CCN(C(=O)c3ccccc3)CC2)cc1Br	-11%	0%	-4	21µM*	-14%
O=[N+]([O-])c1cccc(/C=N\N=C2c3ccccc3-c3ccccc32)c1O	20µM*	-1%	-1	-26%	10µM*
CCOc1ccc2nc(N=NC3=C(O)CC(C)(C)CC3=O)sc2c1	3%	0%	30	?	2.2µM*
CCOC(=O)C1CCCN(C(=O)c2ccc(Cl)c(S(=O)(=O)N3CCCCCC3)c2)C1 (centres undefined)	?	0%	-2	10µM*	?
COc1cc(-c2n[nH]c(=S)n2-c2cccc(C(F)(F)F)c2)cc(OC)c1OC	2%	-1%	7	?	24%
Oc1ccc(/C=N/Nc2cc(N3CCCC3)nc(N3CCCC3)n2)cc1	-26%	0%	-4	1%	3%
C[n+]1cc(-c2ccccc2)n2c1CCCCC2	-12%	0%	-25	4%	26%
CC(Cc1cccs1)NC(=O)c1cccs1 (centres undefined)	2%	-1%	-3	?	0%
Cc1cc(C(=O)N/N=C/c2ccc([N+](=O)[O-])s2)n[nH]1	?	0%	0	16µM*	-40%
COc1cc(NC(=O)C2CC(=O)N(Cc3ccco3)C2)c(OC)cc1Cl (centres undefined)	.	0%	73	12%	.
COc1ccc(NC(=O)C2CCC(CNS(=O)(=O)c3cccs3)CC2)cc1 (centres undefined)	8%	0%	-3	?	-7%
CC(=O)OCCNc1cc(SCc2ccco2)c2nonc2c1[N+](=O)[O-]	?	3%	-15	1%	11µM*
c1ccc(CNc2ncncc2-c2ccc3c(c2)OCO3)cc1	1%	.	.	.	-35%
CCOC(=O)C1=C(C)NC(=S)N(C(C)=O)C1c1ccc(Cl)cc1 (centres undefined)	18µM*	0%	24	?	7.9µM*
Cc1nc2cnc(Oc3cccc(Cl)c3)nc2n(CCC#N)c1=O	-4%	.	.	.	-22%
CCOC(=O)Cc1cc(=O)n2[nH]c(C)c(-c3ccccc3)c2n1	?	0%	11	-4%	13µM*
